Results on eight compounds are retold here after ChEMBL document CHEMBL3988442, “University of Dundee, Small-Polar-MMV Screening Library” (2021).

Holding throughout (set-up): scale not given: direction of the effect not stated beside the values
In test [1] the target is Protein translocase subunit SecA (Escherichia coli (strain K12)) (UniProt P10408). The experiment in a line: Assay to Identify E. coli SecA ATPase Inhibitors. Type of test: functional. Particulars: 30 µM.
Test [2] concerns the target T1, Ubiquitin-activating enzyme e1, putative (Leishmania donovani (strain BPK282A1)) (UniProt E9BSI1).
T1 sequence (whole entry): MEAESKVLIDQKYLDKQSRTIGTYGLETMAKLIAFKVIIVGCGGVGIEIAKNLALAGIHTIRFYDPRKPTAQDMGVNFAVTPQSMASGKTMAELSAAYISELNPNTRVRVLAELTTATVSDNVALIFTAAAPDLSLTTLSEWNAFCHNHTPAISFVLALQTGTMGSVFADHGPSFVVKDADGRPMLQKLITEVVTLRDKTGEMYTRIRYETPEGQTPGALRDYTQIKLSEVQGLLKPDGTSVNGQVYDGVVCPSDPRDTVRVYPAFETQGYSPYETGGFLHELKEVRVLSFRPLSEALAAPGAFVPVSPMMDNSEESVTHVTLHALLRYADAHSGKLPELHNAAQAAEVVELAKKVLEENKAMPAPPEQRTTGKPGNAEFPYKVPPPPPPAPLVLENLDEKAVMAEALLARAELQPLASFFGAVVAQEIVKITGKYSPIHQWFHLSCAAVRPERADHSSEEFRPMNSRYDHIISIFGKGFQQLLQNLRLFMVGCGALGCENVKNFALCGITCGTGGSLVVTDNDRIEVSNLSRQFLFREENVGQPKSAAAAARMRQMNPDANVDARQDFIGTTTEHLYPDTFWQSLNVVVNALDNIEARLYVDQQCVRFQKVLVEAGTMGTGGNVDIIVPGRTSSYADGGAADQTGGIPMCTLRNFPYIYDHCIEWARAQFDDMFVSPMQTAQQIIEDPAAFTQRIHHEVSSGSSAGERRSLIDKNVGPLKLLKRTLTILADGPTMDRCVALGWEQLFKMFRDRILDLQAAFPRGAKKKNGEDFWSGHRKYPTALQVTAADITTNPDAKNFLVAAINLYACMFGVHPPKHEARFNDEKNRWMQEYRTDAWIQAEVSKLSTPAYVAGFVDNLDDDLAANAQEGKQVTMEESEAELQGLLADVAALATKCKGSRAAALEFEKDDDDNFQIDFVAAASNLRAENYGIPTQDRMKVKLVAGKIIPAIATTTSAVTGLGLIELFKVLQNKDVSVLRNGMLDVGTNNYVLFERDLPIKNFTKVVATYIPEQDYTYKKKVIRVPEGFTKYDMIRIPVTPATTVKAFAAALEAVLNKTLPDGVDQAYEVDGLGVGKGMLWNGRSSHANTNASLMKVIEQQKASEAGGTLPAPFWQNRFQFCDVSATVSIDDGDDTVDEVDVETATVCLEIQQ
Nature of the test: Leishmania donovani Ubiquitin Activating Enzyme (LdE1). The format is functional. Particulars: 30 µM.

Test [3] concerns the target AMP-activated protein kinase, AMPK (Homo sapiens) (UniProt P54646+O43741+P54619+Q9UGJ0+Q9Y478+Q13131+Q9UGI9). Nature of the test: AMP-dependent Kinase enzyme assay. An in vitro enzyme assay that detects ADP turnover that is directly proportional to AMPK activity. This uses naive AMPK that is activated during the assay with MK-8722. The format is functional. Particulars: 30 µM.

In test [4] the target is Sialic acid-binding Ig-like lectin 9 (Homo sapiens) (UniProt Q9Y336). The experiment in a line: Hs-Siglec9 ALPHAscreen SOP 20170721. Particulars: 10 µM.
A further test concerns Trypanosoma cruzi. Nature of the test: Trypanosoma cruzi phosphomannomutase and mannose-1-phosphate guanylyltransferase assay. The format is functional. Particulars: 10 µM.
The target of test [5] is T2, Arginase-2, mitochondrial (Homo sapiens) (UniProt P78540).
T2 sequence (whole entry): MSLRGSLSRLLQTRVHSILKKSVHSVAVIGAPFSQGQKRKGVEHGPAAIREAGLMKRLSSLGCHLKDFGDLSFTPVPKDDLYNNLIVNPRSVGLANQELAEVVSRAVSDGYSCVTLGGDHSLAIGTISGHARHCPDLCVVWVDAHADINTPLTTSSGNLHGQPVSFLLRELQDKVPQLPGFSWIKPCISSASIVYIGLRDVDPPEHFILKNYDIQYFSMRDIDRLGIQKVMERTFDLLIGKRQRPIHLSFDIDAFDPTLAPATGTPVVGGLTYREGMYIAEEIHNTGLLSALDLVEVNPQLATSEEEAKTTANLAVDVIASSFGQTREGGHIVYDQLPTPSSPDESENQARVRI
Nature of the test: in vitro enzyme assay to detect the production of urea directly proportional to the activity of Arginase II. Further: in the data most compounds retested in dose-response had high values. Particulars: 33.3 µM. Type of test: functional.

The target of test [6] is T3, Proteasome subunit beta (Trypanosoma cruzi) (UniProt O96673).
T3 sequence (whole entry): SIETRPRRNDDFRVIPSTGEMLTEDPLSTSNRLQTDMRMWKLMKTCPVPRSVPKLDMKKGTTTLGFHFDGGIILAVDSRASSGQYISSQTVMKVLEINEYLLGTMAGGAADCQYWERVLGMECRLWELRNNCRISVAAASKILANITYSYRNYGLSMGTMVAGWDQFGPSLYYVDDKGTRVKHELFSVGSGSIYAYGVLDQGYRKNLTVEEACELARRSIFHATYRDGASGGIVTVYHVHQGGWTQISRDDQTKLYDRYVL
The experiment in a line: Trypanosoma cruzi proteasome chymotrypsin-like activity (TcProtChymo) assay. Further: in the data most compounds retested in dose-response had high values. Type of test: functional. Conditions: 9.37 µM.

The species named for the next test is Homo sapiens. Nature of the test: To identify inhibition of the IFN signalling (Jak-Stat) pathway via expression of an eGFP reporter gene under the control of an IFN-stimulated response element (ISRE) containing MxA promoter. The format is functional. Conditions: 30 µM. In general terms: Reporter assays use an easily measured gene product as a stand-in for the process of interest.

In test [7] the target is T4, Tyrosyl-tRNA synthetase, putative (Trypanosoma cruzi (strain CL Brener)) (UniProt Q4DSP6).
T4 sequence (whole entry): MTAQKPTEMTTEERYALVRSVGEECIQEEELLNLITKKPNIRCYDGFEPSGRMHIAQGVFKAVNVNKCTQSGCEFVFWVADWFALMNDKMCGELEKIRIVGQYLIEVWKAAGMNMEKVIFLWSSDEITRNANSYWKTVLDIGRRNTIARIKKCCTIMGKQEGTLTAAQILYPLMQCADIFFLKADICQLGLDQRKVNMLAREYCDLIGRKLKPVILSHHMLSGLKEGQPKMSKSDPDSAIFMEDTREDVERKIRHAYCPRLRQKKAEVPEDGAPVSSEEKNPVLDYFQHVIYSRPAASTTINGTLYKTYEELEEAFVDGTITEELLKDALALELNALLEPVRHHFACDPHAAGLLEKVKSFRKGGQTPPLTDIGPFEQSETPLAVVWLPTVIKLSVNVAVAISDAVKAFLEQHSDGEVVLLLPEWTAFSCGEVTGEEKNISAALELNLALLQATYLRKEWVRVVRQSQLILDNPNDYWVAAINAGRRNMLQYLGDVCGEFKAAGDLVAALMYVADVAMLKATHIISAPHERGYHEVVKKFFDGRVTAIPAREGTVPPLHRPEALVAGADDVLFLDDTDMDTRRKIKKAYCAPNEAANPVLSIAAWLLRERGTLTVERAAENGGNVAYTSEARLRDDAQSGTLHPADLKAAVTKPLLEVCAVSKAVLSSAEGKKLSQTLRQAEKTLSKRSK
Nature of the test: Trypanosoma cruzi tyrosyl tRNA synthetase (TcYRS) _High Tyrosine SOP. Further: in the data most compounds retested in dose-response had high values. The format is functional. Particulars: 30 µM.

Test [8] has as its target T4, Tyrosyl-tRNA synthetase, putative (Trypanosoma cruzi (strain CL Brener)). The experiment in a line: Trypanosoma cruzi tyrosyl tRNA synthetase (TcYRS) SOP. The format is functional. Conditions: 30 µM.
In test [9] the target is Chromo domain-containing protein 1 (Saccharomyces cerevisiae (strain ATCC 204508 / S288c) (Baker's yeast)) (UniProt P32657). The experiment in a line: ScCHD-1 Enzyme Inhibition Assay. Further: in the data most compounds retested in dose-response had high values. Type of test: functional. Particulars: 30 µM.

Each structure is given as a SMILES string. For some of these results: Measured potencies and affinities stand elsewhere.

Sequence of Protein translocase subunit SecA (Escherichia coli (strain K12)) (P10408 whole entry): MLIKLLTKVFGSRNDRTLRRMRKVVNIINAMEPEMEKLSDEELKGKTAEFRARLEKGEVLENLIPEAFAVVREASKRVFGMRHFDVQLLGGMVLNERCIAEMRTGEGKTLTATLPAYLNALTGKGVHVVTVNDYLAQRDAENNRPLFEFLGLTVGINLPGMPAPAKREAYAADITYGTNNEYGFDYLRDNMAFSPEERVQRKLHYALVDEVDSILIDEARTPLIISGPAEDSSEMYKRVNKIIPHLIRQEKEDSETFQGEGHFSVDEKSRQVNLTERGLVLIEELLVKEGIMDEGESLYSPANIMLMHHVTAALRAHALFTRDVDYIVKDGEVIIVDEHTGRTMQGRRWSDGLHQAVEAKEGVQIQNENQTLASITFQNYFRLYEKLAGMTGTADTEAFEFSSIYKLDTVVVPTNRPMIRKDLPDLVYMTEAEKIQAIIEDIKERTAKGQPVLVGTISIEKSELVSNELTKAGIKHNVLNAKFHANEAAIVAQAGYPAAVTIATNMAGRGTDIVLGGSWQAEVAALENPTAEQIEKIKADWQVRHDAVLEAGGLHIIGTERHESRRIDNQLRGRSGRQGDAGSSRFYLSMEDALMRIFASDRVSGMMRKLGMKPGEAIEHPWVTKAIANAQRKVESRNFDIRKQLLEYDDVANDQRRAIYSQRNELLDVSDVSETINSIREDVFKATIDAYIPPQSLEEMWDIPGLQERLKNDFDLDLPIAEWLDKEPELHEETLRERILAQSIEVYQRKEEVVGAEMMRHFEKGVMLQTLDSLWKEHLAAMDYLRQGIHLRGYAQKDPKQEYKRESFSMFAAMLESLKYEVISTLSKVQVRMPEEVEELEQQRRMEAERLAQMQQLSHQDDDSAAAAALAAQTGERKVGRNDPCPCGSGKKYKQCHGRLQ
Sequence of Chromo domain-containing protein 1 (Saccharomyces cerevisiae (strain ATCC 204508 / S288c) (Baker's yeast)) (P32657 whole entry, the tested form may be a part): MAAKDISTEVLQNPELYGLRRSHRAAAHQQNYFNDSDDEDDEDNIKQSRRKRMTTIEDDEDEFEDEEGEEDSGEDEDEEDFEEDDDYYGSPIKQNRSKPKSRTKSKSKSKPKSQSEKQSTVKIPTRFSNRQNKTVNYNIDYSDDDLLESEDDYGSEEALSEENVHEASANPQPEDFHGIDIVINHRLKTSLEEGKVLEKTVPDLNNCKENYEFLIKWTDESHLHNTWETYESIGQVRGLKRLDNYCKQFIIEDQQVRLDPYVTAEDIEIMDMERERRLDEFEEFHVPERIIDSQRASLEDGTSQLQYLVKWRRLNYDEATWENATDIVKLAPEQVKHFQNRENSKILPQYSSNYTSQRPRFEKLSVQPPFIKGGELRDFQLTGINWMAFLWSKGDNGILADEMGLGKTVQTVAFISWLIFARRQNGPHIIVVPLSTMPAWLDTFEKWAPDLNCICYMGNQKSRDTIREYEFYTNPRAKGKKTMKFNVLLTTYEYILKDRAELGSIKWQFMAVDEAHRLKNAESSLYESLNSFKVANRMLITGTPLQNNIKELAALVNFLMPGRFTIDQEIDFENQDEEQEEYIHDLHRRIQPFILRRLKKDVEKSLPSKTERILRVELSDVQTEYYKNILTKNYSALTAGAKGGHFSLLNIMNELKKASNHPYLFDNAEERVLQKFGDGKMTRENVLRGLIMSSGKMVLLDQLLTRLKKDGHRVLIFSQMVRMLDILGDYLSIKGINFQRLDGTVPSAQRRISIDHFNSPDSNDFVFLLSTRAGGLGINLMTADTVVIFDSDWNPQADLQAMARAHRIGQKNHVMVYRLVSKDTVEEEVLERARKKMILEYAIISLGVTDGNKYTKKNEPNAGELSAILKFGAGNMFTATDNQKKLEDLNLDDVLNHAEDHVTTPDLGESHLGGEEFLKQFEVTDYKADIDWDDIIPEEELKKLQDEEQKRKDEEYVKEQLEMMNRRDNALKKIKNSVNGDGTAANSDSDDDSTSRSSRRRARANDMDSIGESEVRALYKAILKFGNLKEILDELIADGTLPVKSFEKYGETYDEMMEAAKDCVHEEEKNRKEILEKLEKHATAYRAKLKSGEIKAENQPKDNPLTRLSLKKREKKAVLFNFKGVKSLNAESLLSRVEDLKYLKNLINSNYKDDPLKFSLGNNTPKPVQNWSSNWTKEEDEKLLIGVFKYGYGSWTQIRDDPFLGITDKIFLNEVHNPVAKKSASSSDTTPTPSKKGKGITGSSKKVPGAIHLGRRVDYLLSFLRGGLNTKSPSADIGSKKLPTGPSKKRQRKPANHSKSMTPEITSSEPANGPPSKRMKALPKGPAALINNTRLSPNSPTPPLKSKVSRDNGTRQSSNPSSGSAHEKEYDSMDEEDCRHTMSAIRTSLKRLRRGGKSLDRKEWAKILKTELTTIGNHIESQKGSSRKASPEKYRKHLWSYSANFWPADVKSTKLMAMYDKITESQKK
Sequence of Sialic acid-binding Ig-like lectin 9 (Homo sapiens) (Q9Y336 whole entry): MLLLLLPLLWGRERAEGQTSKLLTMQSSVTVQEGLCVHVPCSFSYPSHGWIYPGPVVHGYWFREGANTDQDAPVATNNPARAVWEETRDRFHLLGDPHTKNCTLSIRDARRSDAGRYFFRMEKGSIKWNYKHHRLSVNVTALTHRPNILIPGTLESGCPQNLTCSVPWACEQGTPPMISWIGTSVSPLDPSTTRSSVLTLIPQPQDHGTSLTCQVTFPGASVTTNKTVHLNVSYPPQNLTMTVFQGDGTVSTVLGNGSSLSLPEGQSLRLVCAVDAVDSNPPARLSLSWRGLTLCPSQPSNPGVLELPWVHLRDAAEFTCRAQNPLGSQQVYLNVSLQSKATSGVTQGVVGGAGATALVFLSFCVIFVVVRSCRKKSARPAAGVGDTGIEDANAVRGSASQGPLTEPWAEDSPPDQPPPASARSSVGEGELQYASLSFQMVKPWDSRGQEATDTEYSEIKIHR

As to `COC(=O)C(C)(C)NC(=O)C1CC(=O)N(C2CCCC2)C1` (stereo not drawn), the Percent Effect in test [1] is -0.563%; in test [2] it was 11%; in test [3], -0.48%; in [4], 5.96%; in the test with Trypanosoma cruzi, 3.17%; in [5], -2.79%. For the same compound, the Percent Effect in [6] is 9.85%; in the test filed under Homo sapiens, 26.3%; in test [7] it was 11.5%; in test [8], 25.9%; in test [9] it was -1.54%.

Regarding `CCOc1ccccc1CSc1nnc(CC2CCS(=O)(=O)C2)n1C` (stereo not drawn), the Percent Effect in test [1] was -2.9%; in test [2] it was 2.7%; in test [3] it was -1.67%; in [4] it was 1.02%; in the test with Trypanosoma cruzi, -3.42%; in [5], 1.74%. Further, the Percent Effect in test [6] is 9.19%; in the test filed under Homo sapiens it was 5.04%; in test [7] it was 3.23%; in test [8] it was 11.1%; in test [9], -8.57%.

Turning to `Cc1ccc(CN(C)C(=O)CN2CCCC2Cn2cccn2)o1` (stereo not drawn), the Percent Effect in test [1] was 0.121%; in test [2], 2.7%; in test [3], -3.95%; in test [4], 12.4%; with Trypanosoma cruzi, 5.99%; in test [5], 0%. For the same compound, the Percent Effect in [6] is 1.9%; in the test filed under Homo sapiens, -5.92%; in test [7], 2.65%; in test [8], 7.32%; in test [9], -4.66%.

Consider `CCn1ccnc1CN1CCN(CCOc2cccc(C#N)c2)CC1`, for which the Percent Effect in test [1] is -4.35%; in [2], 21.1%; in test [3], -6.98%; in test [4], -4.93%; in the test with Trypanosoma cruzi, 5.64%; in [5], -0.383%. Besides, the Percent Effect in test [6] is 11.9%; in the test listed under Homo sapiens, 4.93%; in test [7], 8.33%; in test [8] it was 19.5%; in test [9], -13%.

Regarding `CCc1nc(N)sc1C(=O)N1CCCC(CCc2ccccc2C)C1` (stereo not drawn), the Percent Effect in test [1] is -4.6%; in [2] it was 5.41%; in test [3], -6.81%; in test [4], 34.1%; in the test on Trypanosoma cruzi it was 4.59%; in [5] it was -0.744%. The Percent Effect in test [6] was 10.6%; in the test filed under Homo sapiens it was 34.9%; in test [7], 9.68%; in test [8] it was 18.5%; in [9], -1.19%.

Regarding `COc1c(C2CCCN2C(=O)c2cccc(C(N)=O)c2)c(C)nn1C` (stereo not drawn), the Percent Effect was -6.26% in test [1]; 10.4% in [2]; 7.89% in test [3]; -11.9% in [4]; -5.19% with Trypanosoma cruzi; -2.32% in [5]. The Percent Effect in test [6] was 3.96%; in the test listed under Homo sapiens it was 17.6%; in [7], 0%; in test [8], 2.35%; in test [9], -17.8%.

Turning to `CN(C)C(=O)CN1CCCCC1c1nc(N)ncc1-c1cccc(F)c1` (stereo not drawn), the Percent Effect in test [1] was -4.39%; in test [2], 21.3%; in test [3], 1.75%; in test [4], -10.4%; in the test with Trypanosoma cruzi, 5.12%; in [5], -4.43%. The Percent Effect in [6] is 17.9%; in the test listed under Homo sapiens, 6.49%; in test [7], 4.25%; in test [8] it was 14.1%; in [9], -4.14%.

`CC(C)CN1CCCn2nc(CNC(=O)CCN)cc2C1`: the Percent Effect was -6.28% in test [1]; 5.33% in test [2]; 4.29% in test [3]; 6.76% in test [4]; 1.85% with Trypanosoma cruzi; 3.65% in test [5]. Besides, the Percent Effect was 13.4% in [6]; 7.88% in the test filed under Homo sapiens; 6.01% in test [7]; 16.1% in test [8]; -5.7% in test [9].
